The structures appear in SMILES notation. The campaign covered roughly 96,000 compounds. Fewer than 10 were called active. A selection follows. Values without a mark were called inactive.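 Rule for the calls: active = activation factor of at least 2 at 5 µM in the primary screen; inactive = the rest.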

Chain of Cytochrome P450 2C19 (Homo sapiens) (P33261 whole entry, looked up): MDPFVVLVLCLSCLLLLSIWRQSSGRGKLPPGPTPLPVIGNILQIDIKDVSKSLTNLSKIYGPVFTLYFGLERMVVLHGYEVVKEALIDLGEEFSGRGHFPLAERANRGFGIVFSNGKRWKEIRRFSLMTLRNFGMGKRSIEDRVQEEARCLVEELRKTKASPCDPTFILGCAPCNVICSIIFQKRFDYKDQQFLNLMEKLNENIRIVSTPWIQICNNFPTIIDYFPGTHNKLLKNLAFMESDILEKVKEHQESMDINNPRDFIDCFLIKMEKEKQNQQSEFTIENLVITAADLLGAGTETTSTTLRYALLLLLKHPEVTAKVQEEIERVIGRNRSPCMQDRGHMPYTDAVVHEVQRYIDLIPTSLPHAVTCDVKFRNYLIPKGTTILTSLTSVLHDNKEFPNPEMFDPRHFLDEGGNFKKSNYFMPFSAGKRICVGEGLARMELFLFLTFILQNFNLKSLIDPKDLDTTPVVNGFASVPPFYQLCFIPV

This assay concerns the target Cytochrome P450 2C19 (Homo sapiens) (UniProt P33261). The assay can be described thus: enhancers of cytochrome P450 2C19 turnover – biochemical, luminescence, primary screen (AID 1025).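 Note: 0 = wells with 2.5 mM tranylcypromine and 1 = vehicle-only wells.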 The note with it: recombinant CYP2C19, luciferin-H EGE luminescence; at 5 µM; stronger effect = higher value; 0 = fully inhibited enzyme, 1 = untreated enzyme.
With `ONC(=Nc1ccccc1)c1ccccc1Cl`, the activation factor is 0.7.
Then `Oc1ccccc1CNc1ncc(Br)cc1Br`, with 0.6; and `Cc1nc(SCC(=O)N2CC(=O)Nc3ccccc32)c2c(C)c(C)sc2n1`, with 0.5.
Then `COc1ccc(C(=S)Nc2ccccc2)cc1`, with 0.3; and `N#Cc1ccc(-c2ccc(F)cc2)nc1Sc1ccccc1`, with 1.
As for `OCCNc1nc2ccccc2n1-c1ncnc2sc3c(c12)CCC3`, the figure is 1.1; as for `O=C(Nc1ccc(Br)cc1)c1cccc(NC(=O)C2C3CC4OC(=O)C2C4C3)c1` (stereo unspecified), 0.8.
Consider `Cc1ccc(NC(=O)N2CCC(c3nc4c(nnn4Cc4c(F)cccc4Cl)c(=O)[nH]3)CC2)cc1`, for which the activation factor was 0.
Then `O=C(NC1CCc2ccccc21)C12CN(Cc3ccccc3)CC1C(c1cccc([N+](=O)[O-])c1)=NO2` (stereo unspecified), with 0.9; and `S=C1NC(c2ccccc2)=NCN1c1ccc(Br)cc1`, with 0.5.
As for `COC(=O)c1ccc(CSc2nc3cc(Cl)ccc3o2)cc1`, the activation factor was 1.1.
Consider `O=C(NCCc1ccccc1)c1ccc(NC2=NC3CS(=O)(=O)CC3S2)cc1` (stereo unspecified), for which the activation factor is 0.9.
As for `Cn1nc(-c2ccccc2)c(CSc2cccc(Cl)c2)c1Cl`, the figure is 0.5; as for `CC1(C)COC(c2cccn2Cc2ccccc2Cl)=N1`, 1.
Then `S=c1[nH]nc(-c2ccc(Cl)cc2)n1CC1CCCO1` (stereo unspecified), with 0.6; and `Cc1ccc(C2CC2C(=O)NN)cc1` (stereo unspecified), with 0.5; and `N=c1c2c(-c3ccccc3)c(-c3ccccc3)oc2ncn1Cc1ccco1`, with 0.8.
Then `O=c1[nH]c(CCl)nc2cc(-c3ccc(Cl)cc3)sc12`, with 0.7; and `CCCSC(=S)NC1CCS(=O)(=O)C1` (stereo unspecified), with 0.9.
In the case of `CC(Sc1nnc(Cc2ccc([N+](=O)[O-])cc2)o1)C(N)=O` (stereo unspecified), the activation factor is 0.8.
As for `Cc1ccc(NC(=S)NCCN2CCOCC2)cc1`, the figure is 0.8.
With `Cc1cnc(NC(=O)CSc2nnc(C)s2)s1`, the activation factor was 0.8.
As for `Cc1ccc(N2C(=O)C(Cc3ccccc3)NC2=S)cc1` (stereo unspecified), the figure is 0.6; as for `CC1=C(C)CC(C(=O)NNC(=O)c2ccccc2O)C(C(=O)O)C1` (stereo unspecified), 1.1.
Turning to `CCN(CC(=O)Nc1ccccc1OC)C(=O)Cn1cnc2ccccc2c1=O`, the activation factor was 1.
As for `O=c1[nH][nH]c(C(F)(F)F)c1C=NCc1ccccc1Cl`, the figure is 0.1; as for `COC(=O)c1sc2ncccc2c1OCc1ccc(Cl)cc1Cl`, 1.
With `CCOC(=O)C1Sc2[nH]c(=O)sc2C(c2ccc(Cl)cc2)C1C(=O)OCC` (stereo unspecified), the activation factor is 0.8.
As for `C=CCN(N=Nc1cccc([N+](=O)[O-])c1)c1cccc([N+](=O)[O-])c1`, the figure is 0.8; as for `CC(CC(=O)Nc1cc(C(F)(F)F)ccc1Cl)c1ccccc1` (stereo unspecified), 0.4; as for `C(=N/N1CCN(c2ccccc2)CC1)/c1cccs1`, 0.5.
As for `CC1(C)CC(=O)C(C=NCCN2CCN(C(=S)Nc3cccc(Cl)c3)CC2)=C(O)C1`, the figure is 0.4; as for `O=C(C1=C(O)C(=O)N(Cc2ccccc2)C1c1ccco1)c1ccco1` (stereo unspecified), 1.2.
As for `Nc1nc(C23CC4CC(CC(C4)C2)C3)cs1`, the figure is 0.6.
On to `CC(C)N(c1ccccc1)c1ncnc(NCCC(=O)O)c1[N+](=O)[O-]`, for which the activation factor is 0.4.
As for `CC1=C(C(N)=O)C(c2sccc2C)n2nnnc2N1` (stereo unspecified), the figure is 0.9.

(Values after PubChem BioAssay AID1025 (Sanford-Burnham Center for Chemical Genomics, 2008).)
